Source: PubChem BioAssay (NCI)
Compounds without any hit were thinned out: in the full panel of roughly 83,000, 20% have a hit.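 Cells were grown in 96-well plates and exposed to the test compound at a single concentration for 48 hours; results are reported as percent growth, with values below 10 considered active.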 A number with no mark means an inactive call. Calls of active or inactive are those of the source.

Each molecule was assayed on LOX IMVI melanoma (assay: NCI-60 one-dose screen, 48 h (100 = growth as untreated, 0 = no growth, -100 = all killed)). Settings: 10 µM unless noted.

In the case of `CN1CC=C(c2cc(NC(=O)Nc3ccc(Oc4ccnc(NC(=O)C5CC5)c4)c(F)c3)cc(C(F)(F)F)c2)CC1`, the growth was -46.5% (active).
For `C=C(C)[C@@H]1CC[C@]2(C(=O)OCCCC[P+](c3ccccc3)(c3ccccc3)c3ccccc3)CC[C@]3(C)[C@H](CC[C@@H]4[C@@]5(C)CC[C@H](OC(=O)C(Cl)Cl)C(C)(C)[C@@H]5CC[C@]43C)[C@@H]12`, the growth was -93.7% (active).
For `COc1ccccc1-c1ccc2nc(NC(=O)Nc3cc(C(F)(F)F)cc(C(F)(F)F)c3)sc2c1`, the growth was 5.02% (active).
`COc1cc(C(=O)Nc2cc(O)c(C/C=C(\C)CCC=C(C)C)c(O)c2)cc2c1O[C@]1(C)CC[C@@H](O)C(C)(C)[C@H]1C2` was tested, and the growth was -33.8% (active).
With `Nc1ccc2c(c1)C(=O)C(=O)c1c-2nc2ccccn12` the growth was -12.7% (active).
In the case of `OCCNc1nc(NCCO)nc(Nc2ccc(C3=NN(c4cc(Cl)cc(Cl)c4)C(c4ccccc4)C3)cc2)n1` (configuration not stated), the growth was -36.9% (active).
For `COc1cc(-c2csc(NC(=O)Nc3cc(Cl)cc(Cl)c3)n2)cc(OC)c1OC`, the growth was 6.77% (active).
With `COc1cc(/C=C/C(=O)c2ccc(NC(=O)CSc3nnc(-c4cc(OC)c(OC)c(OC)c4)n3-c3ccccc3)cc2)cc(OC)c1OC` the growth was -52.3% (active).
`COc1ccccc1C(=O)/C=C/c1cc2cccc(OC)c2[nH]c1=O` was tested, and the growth was -63.5% (active).
With `CN1C(=O)c2cc(Cl)nc3c(NC(=O)c4cccc(Cl)c4)c(Cl)c(NC(=O)c4cccc(Cl)c4)c1c23` the growth was -65.1% (active).

In order of rising growth:
1. COc1ccc2[nH]c(=O)c(/C=C/C(=O)c3ccccc3OC)cc2c1  10.2%
2. Cn1cc(-c2ccc3c(c2)ncn3-c2ccc(CC(=O)Nc3cc(C(C)(C)C)on3)cc2)cn1  12.6%
3. COc1ccc(C(=O)c2cc(OC)c(C)c(OC)c2)cc1OC(=O)CCl  21.8%
4. COc1ccc(C(=O)c2cc(F)c(F)c(OC)c2F)cc1OC(=O)CCl  34.7%
5. Cc1c(Cl)cccc1NC(=O)c1sc2nc3c(cc2c1N)COCC3  35.5%
6. COc1ccc2nc(-c3ccc(Cl)cc3)cc(C(=O)N3N=C(c4ccc(N)cc4)CC3c3ccccc3)c2c1 (configuration not stated)  40.4%
7. Cc1c(Cl)cccc1NC(=O)c1sc2nc3c(cc2c1N)CCCCCC3  40.8%
8. Nc1ccc(C2=NN(C(=O)c3cc(-c4ccc(Cl)cc4)nc4ccccc34)C(c3ccccc3)C2)cc1 (configuration not stated)  42.5%
9. CC(=O)Nc1nc2c(c(N)c1C#N)C(c1cccc(Cl)c1)C1=C(CCCC1=O)N2c1sc2c(c1C#N)CCCC2 (configuration not stated)  51.5%
10. CC1CCN(CCCCCOc2ccc3oc4ccccc4c(=O)c3c2)CC1  53.3%
11. CCOC(=O)C(=Cc1c(-c2ccccc2)[nH]c2ccccc12)C(=O)OCC  57.3%
12. COc1ccc(-c2[nH]c3ccc(OC)cc3c2C=C(C#N)C#N)cc1  63%
13. C#C[C@@]1(O)[C@@H](CO)O[C@@H](n2cc(-c3ccco3)c3c(N)ncnc32)[C@@H]1O  65.6%
14. C=C(C)[C@@H]1CC[C@]2(C(=O)NCCCO)CC[C@]3(C)[C@H](CC[C@@H]4[C@@]5(C)CCCNC(C)(C)[C@@H]5CC[C@]43C)[C@@H]12  78.7%
15. Cc1nccc2c3ccc(OCc4cn(-c5ccccc5)nn4)cc3n(CCCc3ccccc3)c12  81.3%
16. N#Cc1c(-c2ccc(F)cc2)nc(N/N=C/c2cccc(O)c2)nc1N1CCOCC1  85.2%
17. CCSc1nc(Cl)c(C#N)c(-c2ccc(F)cc2)n1  87.1%
18. Cc1cc(Cl)cc(CN(Cc2ccccc2)Cc2c(O)ccc3ccccc23)c1O  90.2%
19. O=C(Nc1ccccc1)NS(=O)(=O)c1c[nH]c(=S)[nH]c1=O  92.4%
20. O=C(CSC(=S)N1CCCCC1)Nc1ccccc1  94.2%
21. CC(C)NS(=O)(=O)c1cccc(-c2ccc3c(=O)n(CCCN)c4c(c3c2)C(=O)c2ccccc2-4)c1  94.4%
22. C#C[C@@]1(O)[C@@H](CO)O[C@@H](n2cnc3c(-c4ccccc4)ncnc32)[C@@H]1O  94.6%
23. N#Cc1c(NC(=O)c2cccs2)[n+]([O-])c2cc(C(F)(F)F)ccc2[n+]1[O-]  94.7%
24. CC(=O)Nc1ccc2c(c1)Cc1cc(F)ccc1-2  95.8%
25. O=S(=O)(Nc1nccs1)c1ccc(Nc2nc(-c3ccncc3)cs2)cc1  95.8%
26. COc1cc(-c2cn(-c3ccc(Cl)c(Cl)c3)c(=O)[nH]2)cc(OC)c1OC  97.7%
27. NC(=O)C(O)(c1ccccc1)c1ccccc1  100%
